Laboratory results taken from PMC10668032, “Altered binding affinity of SIX1-Q177R correlates with enhanced WNT5A and WNT pathway effector expression in Wilms tumor”.
The full ranking holds about 33,000 sequences; the median of “e-score” is about -0.053, and the highest 2% start at about 0.38. Only a selection was taken, and the highest values are over-represented in it overall.

These sequences were tested against T1, SIX1 homeodomain (reference allele) (human, UniProt Q15475 108-198) (assay: universal protein binding microarray; Universal all-10-mer PBM (8x60K, AMADID 030236), 300 nM GST-tagged protein, Alexa Fluor 488 anti-GST; buffer, salt, pH and temperature not stated (as in Berger); high values mean tight binding). Details: protein: ivt; tags: N-terminal GST; dsDNA, one strand shown.
T1 sequence: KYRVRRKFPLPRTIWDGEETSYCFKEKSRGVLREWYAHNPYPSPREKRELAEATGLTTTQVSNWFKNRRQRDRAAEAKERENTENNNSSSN
Outline: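 Binding was expressed as 8-mer E-scores calculated with the Universal PBM Analysis Suite. The GST-tagged homeodomains, made by in vitro transcription/translation, were applied in duplicate at 300 nM final concentration to universal 'all 10-mer' protein binding microarrays (8×60K format).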

| Sequence | binding signal |
| --- | --- |
| CATATAGC | 0.162 ± 0.0222 E-score |
| GAGTAATA | 0.204 ± 0.00279 E-score |
| ACACCGGA | 0.364 ± 0.0193 E-score |
| CTTGTATA | 0.213 ± 0.0563 E-score |
| CGGATCCC | 0.399 ± 0.0592 E-score |
| CCTATACG | 0.153 ± 0.0436 E-score |
| CGATACCA | 0.455 ± 0.0104 E-score |
| ATACCGAC | 0.341 ± 0.0139 E-score |
| CGATATGA | 0.311 ± 0.0729 E-score |
| CTGACACC | 0.468 ± 0.0134 E-score |
| ACTATCCA | 0.241 ± 0.0211 E-score |
| GGTATCCA | 0.464 ± 0.0172 E-score |
| ATAACATC | 0.165 ± 0.0558 E-score |
| CCTTGATC | 0.243 ± 0.0361 E-score |
| ATATCGAC | 0.379 ± 0.00832 E-score |
| ATATACTC | 0.354 ± 0.0664 E-score |
| CCATATCC | 0.424 E-score |
| ACGATCAT | 0.186 ± 0.0246 E-score |
| ATACGAAA | 0.226 ± 0.0116 E-score |
| CGTTGATA | 0.334 ± 0.0658 E-score |
| ATATGTAC | 0.244 ± 0.0293 E-score |
| CGTGATAG | 0.244 ± 0.00391 E-score |
| GGTATCTA | 0.426 ± 0.0126 E-score |
| CTTATCCC | 0.235 ± 0.0469 E-score |
| ATCAGCTG | 0.154 ± 0.0485 E-score |
| TAATCCTA | 0.215 ± 0.0252 E-score |

| Sequence | binding signal |
| --- | --- |
| AACCGTAT | 0.275 ± 0.0195 E-score |
| ATACCCTA | 0.452 ± 0.00588 E-score |
| AGAATCCC | 0.175 ± 0.0139 E-score |
| ATACCAAC | 0.367 ± 0.0126 E-score |
| CGATCTTC | 0.288 ± 0.0189 E-score |
| ACACCCGC | 0.27 ± 0.0197 E-score |
| AGAGTATA | 0.262 ± 0.0847 E-score |
| TATCGTAA | 0.296 ± 0.0233 E-score |
| CATATGCC | 0.162 ± 0.0394 E-score |
| ATATCTGC | 0.346 ± 0.0315 E-score |
| ATATGCCC | 0.339 ± 0.0543 E-score |
| ATCTAGGG | 0.187 ± 0.0244 E-score |
| ATGGTGTC | 0.435 ± 0.0115 E-score |
| TATCATGA | 0.382 ± 0.0397 E-score |
| ACTAATAC | 0.225 ± 0.029 E-score |
| GTATTACA | 0.227 ± 0.0055 E-score |
| AGGATAAC | 0.211 ± 0.00987 E-score |
| CCCCTCTC | 0.161 ± 0.0741 E-score |
| AGATAGTC | 0.172 ± 0.0352 E-score |
| CATGGATC | 0.307 ± 0.0322 E-score |
| CAAGGATC | 0.351 ± 0.0137 E-score |
| ATAGATAG | 0.167 ± 0.0369 E-score |
| ATATGATC | 0.378 ± 0.0179 E-score |
| GCATATGA | 0.167 ± 0.0211 E-score |
| GCTATCAC | 0.357 ± 0.0605 E-score |
| CCGATAGG | 0.348 ± 0.0522 E-score |

| Sequence | binding signal |
| --- | --- |
| AGGATCGA | 0.289 ± 0.0472 E-score |
| AGTATTGG | 0.204 ± 0.0532 E-score |
| TATACGGA | 0.28 ± 0.0266 E-score |
| AAATACCC | 0.2 ± 0.00818 E-score |
| ATGGATCC | 0.362 ± 0.0547 E-score |
| AATACTGT | 0.183 ± 0.00786 E-score |
| AGACCGGA | 0.157 ± 0.0691 E-score |
| TATACTCA | 0.192 ± 0.0629 E-score |
| ATATACGG | 0.305 ± 0.00579 E-score |
| ATATCGAA | 0.393 ± 0.0367 E-score |
| TACCCACA | 0.196 ± 0.0401 E-score |
| GCCTGATA | 0.321 ± 0.0449 E-score |
| AGACTATA | 0.204 ± 0.0102 E-score |
| ATCCACGA | 0.154 ± 0.0369 E-score |
| ATACATGA | 0.231 ± 0.0327 E-score |
| GATAATGC | 0.16 ± 0.00226 E-score |
| GTGTGATA | 0.411 ± 0.0318 E-score |
| ATCCCAGC | 0.221 ± 0.0257 E-score |
| GGAGATAC | 0.41 ± 0.00953 E-score |
| ATACCAGG | 0.3772 ± 0.00332 E-score |
| CGGTGATA | 0.4094 ± 0.00389 E-score |
| GGTTGATA | 0.384 ± 0.0228 E-score |
| ATCGCTTG | 0.156 ± 0.032 E-score |
| CCACGATA | 0.324 ± 0.0401 E-score |
| ACTTGATA | 0.374 ± 0.0379 E-score |
| ATCACGAA | 0.172 ± 0.0453 E-score |

| Sequence | binding signal |
| --- | --- |
| CTGAGCCC | 0.161 ± 0.049 E-score |
| ATATGTGC | 0.241 ± 0.0491 E-score |
| GATCTGCA | 0.258 ± 0.0208 E-score |
| ATATACCC | 0.446 ± 0.0125 E-score |
| CGTATCGA | 0.3978 ± 0.00377 E-score |
| CGATACTC | 0.45435 ± 0.000368 E-score |
| ACCAGATC | 0.349 ± 0.0234 E-score |
| TATCAGCA | 0.327 ± 0.0344 E-score |
| CGGATAAA | 0.275 ± 0.0785 E-score |
| CATTATCC | 0.326 ± 0.00937 E-score |
| AGATAGGG | 0.263 ± 0.0607 E-score |
| TAATCCAA | 0.1853 ± 0.00116 E-score |
| ATACTTTG | 0.253 ± 0.096 E-score |
| ATACCTGC | 0.342 ± 0.0303 E-score |
| CATATACG | 0.24 ± 0.0369 E-score |
| CCGTAATA | 0.205 ± 0.0335 E-score |
| ATATCACC | 0.463 ± 0.0204 E-score |
| ACACCGCA | 0.351 ± 0.043 E-score |
| TAAAGATA | 0.167 ± 0.162 E-score |
| CGCGATAG | 0.199 ± 0.0163 E-score |
| CGTATAGC | 0.185 ± 0.0242 E-score |
| ACGATATG | 0.417 ± 0.0227 E-score |
| GGTGTACA | 0.306 ± 0.0258 E-score |
| ATCACCAC | 0.262 ± 0.0152 E-score |
| GAGTATTA | 0.261 ± 0.103 E-score |
| ATACGGAC | 0.193 ± 0.00348 E-score |

| Sequence | binding signal |
| --- | --- |
| AGACACCT | 0.287 ± 0.0126 E-score |
| AACACCTG | 0.267 ± 0.00339 E-score |
| ACTATACC | 0.294 ± 0.0358 E-score |
| ATATAGTA | 0.304 ± 0.0257 E-score |
| ATCCATTC | 0.287 ± 0.0196 E-score |
| AATATTCC | 0.251 ± 0.0499 E-score |
| GATATCGC | 0.468 ± 0.0155 E-score |
| ACGATACA | 0.3689 ± 0.00151 E-score |
| ACCGAGAT | 0.26507 ± 0.000212 E-score |
| ATACCCCG | 0.4703 ± 0.00344 E-score |
| CATGACAC | 0.35 ± 0.0169 E-score |
| ATGACACG | 0.289 ± 0.0161 E-score |
| TATGGGGA | 0.232 ± 0.0667 E-score |
| ACCGCTAT | 0.216 ± 0.0322 E-score |
| AGACCCGA | 0.196 ± 0.0537 E-score |
| TAACGATA | 0.315 ± 0.0478 E-score |
| CATCTATA | 0.251 ± 0.034 E-score |
| CTGGATCA | 0.326 ± 0.0378 E-score |
| GCCGATAC | 0.42 ± 0.0113 E-score |
| GGATCGGA | 0.38 ± 0.0357 E-score |
| GGTGTCTA | 0.35 ± 0.0308 E-score |
| AAGATACT | 0.295 ± 0.0825 E-score |
| ATACCAAG | 0.285 ± 0.0262 E-score |
| ATCAATGC | 0.163 ± 0.0171 E-score |
| ACGGTATC | 0.461 ± 0.00576 E-score |
| ATCCCCGC | 0.326 ± 0.0778 E-score |

| Sequence | binding signal |
| --- | --- |
| AGCGATCA | 0.206 ± 0.0525 E-score |
| ATGAGATG | 0.243 ± 0.00629 E-score |
| CGTATTTA | 0.169 ± 0.0073 E-score |
| CGCGGATA | 0.3882 ± 0.00207 E-score |
| GCTGGATA | 0.324 ± 0.0373 E-score |
| ATCGATCG | 0.256 ± 0.037 E-score |
| GATACCGC | 0.461 ± 0.0131 E-score |
| TATCTACA | 0.167 ± 0.0212 E-score |
| GCATACTA | 0.22 ± 0.00291 E-score |
| ACCTATAT | 0.195 ± 0.0849 E-score |
| ATATTATG | 0.299 ± 0.0542 E-score |
| GATCCACC | 0.394 ± 0.0435 E-score |
| ATCGCGAT | 0.334 ± 0.0159 E-score |
| CTGGTATC | 0.45 ± 0.00737 E-score |
| CACACCGC | 0.164 ± 0.108 E-score |
| CCGCGATC | 0.354 ± 0.0349 E-score |
| CATGTGAG | 0.152 ± 0.0831 E-score |
| AGACCTAT | 0.17 ± 0.0148 E-score |
| GATACAGC | 0.395 ± 0.00544 E-score |
| AGTTGTAT | 0.215 ± 0.0407 E-score |
| GGATCGCA | 0.366 ± 0.0387 E-score |
| GATCTTAC | 0.275 ± 0.0138 E-score |
| ACACCTAT | 0.26 ± 0.021 E-score |
| CAGGATAC | 0.365 ± 0.0177 E-score |
| ATCGCCTA | 0.232 ± 0.0537 E-score |
| CGAGGGTA | 0.159 ± 0.0143 E-score |

| Sequence | binding signal |
| --- | --- |
| GATTAATA | 0.301 ± 0.0732 E-score |
| TAAGTATA | 0.218 ± 0.0666 E-score |
| GATACAAC | 0.305 ± 0.0152 E-score |
| AGATATCG | 0.434 ± 0.0383 E-score |
| AGGATCCC | 0.379 ± 0.00668 E-score |
| ATCAGCCC | 0.308 ± 0.0315 E-score |
| ATCGCCTG | 0.206 ± 0.0204 E-score |
| ACTAGGAT | 0.187 ± 0.0427 E-score |
| AACAATAT | 0.253 ± 0.0623 E-score |
| GATACTAC | 0.432 ± 0.0131 E-score |
| ATATAACC | 0.177 ± 0.0584 E-score |
| AGTGAGCC | 0.225 ± 0.0456 E-score |
| CGACACCC | 0.439 ± 0.0379 E-score |
| CGGGATCA | 0.417 ± 0.0124 E-score |
| GGATTGTA | 0.162 ± 0.0146 E-score |
| GCATCCGA | 0.203 ± 0.0461 E-score |
| ATGTATTG | 0.209 ± 0.0502 E-score |
| TCAGCTCA | 0.162 ± 0.0286 E-score |
| GATATTGC | 0.323 ± 0.0993 E-score |
| CATGGATA | 0.3 ± 0.00508 E-score |
